From PubChem BioAssay AID2762 (National Center for Advancing Translational Sciences (NCATS), 2010) come the findings set out here.

Records with an inconclusive call do not appear. Active and inactive are the calls of the source. Calls follow the shape of the dose curve; as a rule, active = well fitted inhibition curve with a large enough effect; inconclusive = small, poorly fitted or top-dose-only effect, or effect the other way; inactive = no such curve, though single readings can be large or run the other way.

Sequence of Nuclear receptor ROR-gamma (Mus musculus) (P51450 whole entry, looked up, the tested form may be a part): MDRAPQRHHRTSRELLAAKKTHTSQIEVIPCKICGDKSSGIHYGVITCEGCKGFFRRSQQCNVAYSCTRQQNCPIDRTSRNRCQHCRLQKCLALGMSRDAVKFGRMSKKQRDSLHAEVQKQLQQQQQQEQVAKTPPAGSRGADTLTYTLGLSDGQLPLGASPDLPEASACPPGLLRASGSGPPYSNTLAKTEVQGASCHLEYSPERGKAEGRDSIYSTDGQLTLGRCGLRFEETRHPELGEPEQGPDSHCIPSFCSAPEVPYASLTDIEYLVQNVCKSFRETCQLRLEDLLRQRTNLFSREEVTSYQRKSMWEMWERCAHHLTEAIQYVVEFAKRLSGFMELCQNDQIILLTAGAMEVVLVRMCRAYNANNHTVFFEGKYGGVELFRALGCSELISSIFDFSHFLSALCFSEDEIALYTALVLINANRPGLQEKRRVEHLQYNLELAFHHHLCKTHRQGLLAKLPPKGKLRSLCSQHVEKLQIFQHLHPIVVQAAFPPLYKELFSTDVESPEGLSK

The experiment has as its target Nuclear receptor ROR-gamma (Mus musculus) (UniProt P51450). Nature of the experiment: Concentration response confirmation assay for inhibitors of ROR gamma transcriptional activity. The following applies: Drosophila S2 Gal4-RORgamma UAS-luciferase, 20 h; series mostly up to 46.1 µM. From the text: NIH Molecular Libraries Probe Production Network [MLPCN] NIH Chemical Genomics Center [NCGC] MLPCN Grant: R03 DA026211-01 Assay Provider: Dan Littman, New York University Assay Overview: The retinoic acid-related orphan receptor (ROR) gamma is a transcription factor that has a central role in the differentiation of Th17 cells, a subset of T helper cells that secrete the inflammatory cytokines IL-17, IL-17F, and IL-22. Th17 cells have been implicated in graft versus host disease, autoimmune disease and asthma. ROR gamma is induced in naive T helper cells in the presence of TGF-beta combined with IL-6, IL-21, or IL-23, and thereafter directs the expression of the Th17 lineage cytokines. To study the mechanism of action of ROR gamma, an insect cell-based assay was screened. This Drosophila Schneider cell line was stably transfected with two vectors: a gene expressing a fusion of the Gal4 DNA binding domain and ROR gamma transactivation domain under the control of the metallothionine promoter and a Photinus luciferase reporter regulated by the Gal4 binding site enhancer, UAS. […] Small molecule inhibitors of ROR gamma activity are detected by a decrease in luciferase reporter activity.
Assay Protocol Summary: For screening, 600 cells in 4 uL/well were dispensed into white solid 1536-well plates (Grenier) using a solenoid-based dispenser. Following transfer of 23 nL compound or DMSO vehicle by a pin tool, the plates were incubated 1 hr at ambient temperature, and 1 uL/well copper sulfate (700 uM final concentration) was added. The plates were centrifuged 15 s at 1000 RPM and incubated 20 hr at ambient temperature. After addition of 1.5 uL Photinus luciferase detection reagent, the plates were incubated 10 min at ambient temperature and then read by an ViewLux (Perkin Elmer) to detect luminescence. Keywords: NIH Roadmap, MLPCN, MLI, MLSMR, qHTS, NCGC, qHTS, nuclear hormone receptor, retinoic acid-related orphan receptor, ROR gamma
As to `Cc1cc(NCc2ccccn2)n2ncc(-c3ccc(Cl)cc3)c2n1`, the Potency was 0.199 µM (active). To `CCn1cc(C(=O)O)c(=O)c2cc(F)c(N3CCN(C(=S)NC(=O)c4ccccc4C)CC3)cc21` belongs “inactive”.

In the case of `NC(=O)/C=C/C(=O)Nc1ccc(Cl)cc1`, the Potency was 8.88 µM (active). For the molecule `COc1ccc(OCC(=O)NNc2nc3ccccc3s2)cc1`, the Potency is 14.1 µM (active).

In the case of `Cc1nn(-c2cc(C)c3ccccc3n2)c2c1C1C(C2)C1(C)C` (stereo not given), the Potency is 6.28 µM (active). Turning to `Cc1cc(-c2ccccc2)nc(N2CCC(C(=O)NCc3ccccc3Cl)CC2)n1`, the Potency entry was “inactive”. Take `Cc1cc(C)c(S(=O)(=O)NCCn2ccc3ccccc32)c(C)c1`: the Potency entry is “inactive”. Regarding `Cc1sc2ncnc(Sc3nnc4sc5ccccc5n34)c2c1C`, the Potency entry was “inactive”. For `CCOC(=O)C(C(=O)OCC)C(C(=O)OCC)N1CCOCC1` (stereo not given), the Potency is 3.15 µM (active). `COc1ccc(C(=O)/C=C/c2ccc(OC)cc2OC)c(O)c1`: the Potency is 0.888 µM (active).

Consider `COc1cccc2cc(-c3n[nH]c(=S)n3C)oc12`, for which the Potency was 15.8 µM (active). Regarding `O=C(Cn1c(=O)oc2ccc(Cl)cc21)Nc1ccon1`, the Potency entry was “inactive”. With `CCOC(=O)c1ccc2nc(Nc3nc4ccc(F)cc4s3)sc2c1` the figure was 5.6 µM (active).

Turning to `CC(C)(C)S(=O)(=O)c1cnc2c(-c3ccsc3)cnn2c1N`, the Potency is 22.3 µM (active). To `CCN1CCCc2cc(CN(CCN3CCOCC3)C(=S)Nc3ccc(C)cc3)ccc21` belongs 9.96 µM (active); to `COc1ccc(-c2cc(C(F)(F)F)nc(S(=O)(=O)CCCC(=O)Nc3cccnc3Cl)n2)cc1OC`, 11.2 µM (active); to `Cc1cc(C)c2[nH]c(C(=O)Nc3ccc4c(c3)OCO4)cc2c1`, 0.125 µM (active).

With `CCN1C(=O)/C(=C/c2ccc(N3CCCC3)cc2)NC1=S`, the Potency was 6.28 µM (active).

As to `CC(=O)c1cccc(N(CC(=O)Nc2ccccc2C(=O)N2CCCC2)S(C)(=O)=O)c1`, the Potency entry is “inactive”. Take `COc1ccc2nc(NC(=O)c3sc4nc(C)cc(C)c4c3N)sc2c1`: the Potency was 0.0199 µM (active). To `Cc1nn(-c2ccccc2)c(C)c1C(=O)Nc1nnc(-c2ccco2)o1` belongs 0.996 µM (active). To `Fc1cccc2sc(Nc3nnc(-c4ccco4)o3)nc12` belongs 1.99 µM (active); to `COc1cc(C2c3cc4c(cc3C(OC3OC5COC(c6cccs6)OC5C(O)C3O)C3COC(=O)C23)OCO4)cc(OC)c1O` (stereo not given), 4.99 µM (active); to `CCOC(=O)Cc1ccc(NC(=O)c2ccc(C(C)(C)C)cc2)cc1`, “inactive”.

For `C=C(C)c1cccc(C(C)(C)NC(=O)N2CCN(CC)CC2)c1`, the Potency result was “inactive”. With `COc1ccc2nc(N3C(=O)CNC3=S)sc2c1` the figure was 1.99 µM (active); with `O=[N+]([O-])c1ccccc1/C=C/C=N/n1c(-c2ccc(Cl)cc2)n[nH]c1=S`, “inactive”. As to `S=c1nc(COc2ccccc2)[nH]c2ccccc12`, the Potency was 6.28 µM (active). Take `Oc1ccc(COCc2ccccc2)c2cccnc12`: the Potency is 1.58 µM (active). Take `COc1cccc(-c2cc(C(=O)N3CCc4ccccc4C3)[nH]n2)c1`: the Potency result was “inactive”. With `Cc1cc(C)nc(-n2nc(C)cc2NC(=O)CNC(C)c2ccccc2)n1` (stereo not given) the figure was 6.28 µM (active); with `O=C(NC(=S)Nc1nc(-c2ccc(Br)cc2)cs1)c1cccnc1`, “inactive”; with `CCOc1ncccc1C(=O)OCC(=O)Nc1ccc(-c2nc3ccc(C)cc3s2)cc1`, 0.396 µM (active). With `O=C(NC(=S)Nc1nc(-c2ccccc2)cs1)c1cncc(Br)c1` the figure was 3.15 µM (active); with `Cc1cc(C)nc(-n2nc(C)cc2NC(=O)c2ccc(F)cc2F)n1`, 0.996 µM (active). As for `CCc1ccc(-c2nc(CSCC(=O)NC3CC3)c(C)o2)cc1`, the Potency was 3.97 µM (active). With `Cc1cc(NC(=O)CN2CCOCC2)n(-c2nc3ccccc3s2)n1` the figure was 15.8 µM (active); with `Oc1ccccc1-c1cc(-c2ccc3c(c2)OCCO3)n[nH]1`, 11.2 µM (active); with `CCOC(=O)c1oc2cccc(OCC(O)CNC(C)C)c2c1C` (stereo not given), “inactive”. For `CC(C)(C)S(=O)(=O)c1cnc2c(-c3ccc(Cl)cc3)cnn2c1N`, the Potency was 4.45 µM (active).
